From PubChem BioAssay
NPC1 promoter act = activates the NPC1 promoter; Huh7 NPC1 promoter luciferase reporter, 24 h; Potency, µM (titrated, usually from 9.22 µM), hits mostly activators; actives 2.4% (n = 320,000); AID 485313; note: nearly all actives have a fitted effect of over 60% in size
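Stable NPC1-promoter luciferase Huh7 line; cpd (DMSO) 24 h, 37 °C, 5% CO2; Amplite luciferase reagent 10 min RT; luminescence readout. qHTS format.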
ELG1 genotox = inducers of genotoxicity in HEK293T ELG1-luciferase cells; HEK293T ELG1-luciferase reporter, luminescence, 16 h; Potency, µM (doses to about 46 µM), most hits filed as activators; actives 1.3% (n = 330,000); AID 504466; note: nearly all actives have a fitted effect of over 60% in size
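Genotoxic stress is detected as increased luminescence from luciferase-tagged ELG1 in HEK293T cells, measured with ONE-Glo after a 16 hr treatment at 37 °C.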
SMN2 splice up = increases expression of the SMN2 splice variant; HEK293 SMN2-luciferase splicing reporter, luminescence, 30-36 h; Potency, µM (highest dose often 46.1 µM), hits mostly activators; actives 2.8% (n = 210,000); AID 1458; note: nearly all actives have a fitted effect of over 55% in size
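HEK293 cells carry an SMN2 minigene-luciferase reporter in which exon 7 inclusion puts luciferase in frame. Cells were seeded at 2000 cells/well, attached for 10-12 hours, then exposed to compounds for 30-36 hours at 37C before ONE-Glo luminescence.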
FLuc modulator = inhibits or activates purified firefly luciferase, miR-21 counter-screen. P08659. purified FLuc, Km substrates, luminescence inhibition. Potency, µM (series often up to 57.5 µM), usual class: inhibitors. actives 6.9% (n = 360,000). AID 588342; note: nearly all actives have a fitted effect of over 55% in size
Target sequence (P08659 whole entry, looked up): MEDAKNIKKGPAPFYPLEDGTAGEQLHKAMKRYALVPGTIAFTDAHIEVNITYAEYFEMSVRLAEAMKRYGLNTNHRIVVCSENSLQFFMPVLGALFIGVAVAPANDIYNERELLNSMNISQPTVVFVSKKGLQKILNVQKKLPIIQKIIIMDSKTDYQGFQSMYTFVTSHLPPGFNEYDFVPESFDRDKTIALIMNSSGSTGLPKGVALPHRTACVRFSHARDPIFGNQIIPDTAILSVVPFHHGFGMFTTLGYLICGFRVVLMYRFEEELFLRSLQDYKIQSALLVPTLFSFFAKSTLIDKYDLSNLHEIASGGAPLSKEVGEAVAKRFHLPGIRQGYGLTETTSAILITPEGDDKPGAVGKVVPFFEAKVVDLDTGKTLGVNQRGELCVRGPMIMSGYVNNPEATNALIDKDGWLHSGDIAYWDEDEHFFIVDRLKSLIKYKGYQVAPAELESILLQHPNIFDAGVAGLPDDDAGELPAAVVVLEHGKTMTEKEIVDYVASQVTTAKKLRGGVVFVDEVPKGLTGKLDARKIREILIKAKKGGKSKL
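Biochemical qHTS of compounds, final roughly 60 µM downward over six points, against 10 nM purified firefly luciferase using Km concentrations of substrates (10 uM D-luciferin, 10 uM ATP) in Tris acetate pH 7.5 buffer; luminescence output.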
Rab9 promoter act = activates the Rab9 promoter. Huh7 Rab9 promoter-luciferase reporter, luminescence, 24 h. Potency, µM (highest dose often 9.22 µM), actives largely listed as activators. actives 2.8% (n = 320,000); note: nearly all actives have a fitted effect of over 60% in size
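Huh7 cells stably carrying Rab9 promoter–luciferase reporter, plated 1500 cells/well, compound added after 2 h and incubated 24 h at 37 °C; luciferase luminescence then read after 10 min with detection reagent.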
Hits are given with their value; . = inactive; ? = inconclusive; / = no result shown; [ ] = another dose, or the depositor's remark. Compounds with a hit are over-represented: about 7.5% of the library has one in this group of screens. Calls come from the whole dose curve; as a rule, active = well fitted curve in the direction sought with a large enough effect; inconclusive = small, poorly fitted or top-dose-only effect, or another doubt; inactive = no such curve, though single readings can be large; an effect the other way counts as inactive or inconclusive.

SMILES	NPC1 promoter act	ELG1 genotox	SMN2 splice up	FLuc modulator	Rab9 promoter act
COc1ccc(C(=O)Nc2nnc(SCC(=O)NC3CCCC3)s2)c(OC)c1	0.1µM	2.91µM	/	0.536µM	0.1µM
Oc1nc(Nc2ccccc2)sc1/C=C1\C=Nc2ccccc21	3.98µM	?	/	19µM	2.82µM
CC1CC(=O)N(CC(=O)NCc2ccco2)c2ccccc2S1 (configuration not stated)	.	.	.	.	.
CC(=O)c1cccc(NC(=O)CSc2ccc(-c3ccc4c(c3)OCO4)nn2)c1	.	.	.	?	?
OCC(O)[C@@H](O[C@H]1O[C@H](CO)[C@@H](O)[C@H](O)[C@H]1O)[C@H](O)[C@@H](O)CO (some centres not stated)	.	.	/	.	.
S=C(N/N=C/c1ccc2ncccc2c1)Nc1cccnc1	.	.	.	6.7µM	.
Cc1ccc(C)c(NC(=O)NNS(=O)(=O)c2ccc(C)c(C)c2)c1	.	.	/	.	.
Cc1ccccc1OC(=O)c1cc(-c2ccc3c(c2)OCCO3)on1	/	/	/	0.6µM	/
Cc1cc2c([nH]c3ccccc32)c2c1OC(C)(C)C=C2	3.16µM	?	/	10.7µM	3.16µM
NNC(=O)c1ccc(Cn2cccn2)o1	.	.	/	?	.
O=C(O)/C=C/C(=O)Nc1cccnc1	.	.	.	.	.
Cc1nc2ccc(NC(=O)NCCCO)cc2s1	?	.	13µM	.[2.3 µM]	?
COc1ccc(/C=N/Nc2cc(C)nc(-n3nc(C)cc3C)n2)c(OC)c1	.	?	.	17µM	.
O=C(Nc1csc([N+](=O)[O-])c1)Nc1ccccc1Cl	.	.	/	17µM	.
COc1ccc(/C=C/C(=O)N2CCC(c3ccccc3)C2)cc1 (configuration not stated)	.	.	.	19µM	.
Cc1cc(C)nc(/N=C(\NC(=O)C(C)(C)C)Nc2ccccc2)n1	.	.	/	.	.
CCCC(=O)Nc1nnc(S(=O)(=O)N(C)c2ccccc2)s1	/	/	/	0.85µM	/
O=C(CCn1c(=O)oc2ccccc21)Nc1ccc2c(c1)OCCO2	?	?	/	19µM	?
C=CCn1cnc2c(sc3nc(C)cc(C)c32)c1=O	.	?	/	17µM	.
COc1ccccc1NC(=O)/C=C\c1ccco1	?	.	/	23.9µM	?
Cc1nnc(NC(=O)Oc2ccccc2)s1	.	.	.	.	.
CN(C)S(=O)(=O)Oc1ccsc1C(=O)Nc1ccc(Cl)cc1	.	.	.	.	.
O=c1[nH]c2cccc(F)c2n2cccc12	.	.	/	.	.[1.84 µM]
CC(C)C(NC(=S)Nc1ccccc1)C(=O)O (configuration not stated)	.	.	3.2µM	.	.
COc1ccc(OCC(=O)Nc2cccc(NC(=O)c3ccco3)c2)cc1	.	.	/	12µM	.
SMILES	NPC1 promoter act	ELG1 genotox	SMN2 splice up	FLuc modulator	Rab9 promoter act
CCCC(=O)N/C(N)=N/c1nc(C)c2cc(C)ccc2n1	.	.	/	17µM	.
CCOC(=O)c1ccc(N2C(=O)CC(Sc3ncccn3)C2=O)cc1 (configuration not stated)	.	.	/	.	.
CCCCCCN1Cc2ccccc2C1	.	.	.	.	.
Cc1ccc(C(=O)O/N=C(\N)Cc2cccc3ccccc23)cc1	.	.	/	.	.
CCOC(=O)c1ccc(NC(=O)CSc2nnc3c4ccccc4n(CC)c3n2)cc1	/	/	.	.	/
O=C(CSc1ccccc1)Nc1ccc2c(c1)OCO2	?	?	/	17µM	?
O=C(CN1CCOCC1)Nc1nc2ccc(Br)cc2s1	.	.	.	?	.
CN1CCN(C(=O)c2cc(C(C)(C)C)cc(C(C)(C)C)c2)CC1	.	.	/	.	.
O=C(N/N=C/C1CC2CCC1C2)c1c[nH]c2ccccc12 (configuration not stated)	.	.	/	4.8µM	.
Cc1cc(NC(=O)c2cc3n(n2)C(C(F)(F)F)CC(c2ccco2)N3)n(-c2ccccc2)n1 (configuration not stated)	.	.	.	.	.
Cc1c(Cl)cccc1NC(=O)c1cc(S(=O)(=O)N2CCCCC2)cn1C	/	/	/	.	/
COc1ccc(NC(=S)Nc2cnc3ccccc3c2)c(OC)c1	.	.	.	6µM	.
COC(=O)Cc1c(C)c2cc(Cl)c(OC(=O)c3ccco3)cc2oc1=O	.	.	.	?	.
Brc1csc(/C=N/Nc2nc3ccccc3s2)c1	5µM	?	2.8µM	1.2µM	3.2µM
O=C(/C=C\c1ccccc1[N+](=O)[O-])Nc1ccccc1	?	?	17.8µM	10.7µM	2µM
COC(=O)C1CCN(C(=O)/C=C/c2ccc(OC)cc2)CC1	0.282µM	2.31µM	/	21.3µM	1.12µM
O=C(NC1CCCCC1)c1ccc2c(c1)N(Cc1cccc(Cl)c1)C(=O)c1ccccc1S2(=O)=O	/	/	/	.	/
O=C(O)CSc1ncnc2c1sc1nc(-c3ccccc3)c3c(c12)CCC3	.	.	/	11µM	.
Cn1c(SCC(=O)NNC(=O)Cc2ccccc2)nnc1-c1ccc(Cl)cc1	.	.	.	.	.
CCCc1nnc(NC(=O)Nc2ccccc2Cl)s1	/	/	16µM	?	/
c1ccc(-n2cnc3cc(NCc4cccs4)ccc32)cc1	?	?	.	2.13µM	1µM
Cn1c(/N=C/c2cc(Cl)ccc2O)nc2ccccc21	.	.	.	.	.
Oc1ccc(N=Cc2ccc(OCc3ccccc3)cc2)cc1	.	?	/	13µM	.
C/C(=N/OCO/N=C(\C)c1ccccc1)c1ccccc1	.	.	.	.	.
Cn1c(NC(=O)c2cc(-c3ccc4c(c3)OCO4)nc3ccccc23)cc(=O)n(C)c1=O	.	?	10µM	2.1µM	.
SMILES	NPC1 promoter act	ELG1 genotox	SMN2 splice up	FLuc modulator	Rab9 promoter act
CCCC(=O)Nc1nnc(-c2ccc3c(c2)OCO3)s1	.	?	/	.	?
Cc1ccccc1NC(=O)C1Cc2ccccc2C(=O)O1 (configuration not stated)	.	?	.	.	.
Cc1ccc(/C=C(\NC(=O)c2ccccc2)C(=O)NC(Cc2ccccc2)C(=O)O)cc1 (configuration not stated)	.	.	.	.	.
O=C(N/N=C/c1ccccn1)c1c[nH]c2ccccc12	2µM	?	/	8.5µM	2.8µM
CN(C)CC(CN(C)C)c1ccccn1	/	/	.[9.22 µM]	/	/
CCOC(=O)Cc1csc(NC(=O)COc2ccccc2OCC)n1	.	.	.	.	.
Cc1cc(N)n2nc(-c3ccccc3)cc2n1	?	9.2µM	7.9µM	1.1µM	0.5µM
COc1ccccc1C(=O)Nc1ccc(S(=O)(=O)NC2=NCCCCC2)cc1	.	.	.	.	?
S=C(N/N=C/c1ccco1)NC1CC2CCC1C2 (configuration not stated)	?	?	/	19µM	?
Cc1ccc(-c2nc3ccccn3c2C=O)cc1	?	?	/	21µM	3.5µM
O=C(Nc1ccc(-c2nnn(CC(=O)N3CCN(C(=O)c4ccco4)CC3)n2)cc1)c1ccccc1F	.	.	.	11µM	.
CC1=C(c2ccc(C)cc2)[N+](=O)C(C)(C)N1[O-]	.	?	/	9.53µM	3.98µM
Cc1nn(-c2ccc(N3CCCCC3)nn2)c(C)c1CCC(=O)Nc1cccc(F)c1	2.8µM	?	/	4.8µM	4µM
O=C1C(N2CCOCC2)=C(n2nnc3ccccc32)C(=O)c2ccccc21	.	.	.	.	.
